{"source": "the supplement of paper PMC11219838", "note": "Values without a mark were called inactive."}
{"system": "Caenorhabditis elegans L1 (N2)", "assay": "survival and reproduction score of C. elegans L1 (0: 0-10 living worms, 1: 11-20, 2: 21-50, 3: >50, 4: overgrown) (score 0-4); higher = more worms, less nematicidal, active = 1 or less; extreme values may be limits of the assay", "details": "60 µM; 6 days; temperature: 20 °C", "how_it_was_run": "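About 20 synchronized C. elegans N2 L1s were added per 96-well well with E. coli HB101 in liquid NGM, and compound was pinned to 60 µM final (0.6% v/v DMSO). Sealed plates were shaken at 200 rpm for 6 days at 20 °C. Survival and reproduction were scored under a dissection microscope as an ordinal score of living worms per well. The scale ran 0 (0–10 worms) to 4 (overgrown, starved), and two biological replicates were averaged.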"}
{"smiles": "CCOc1ccccc1-c1nnc(SCC(=O)Nc2ccccc2)o1", "survival and reproduction score": 4}
{"smiles": "Cc1ccc(-c2noc(-c3ccc(C)cc3)n2)cc1", "survival and reproduction score": "0.5 (active)"}
{"smiles": "Nc1nc(CSc2nnc(-c3ccccc3)o2)cs1", "survival and reproduction score": 4}
{"smiles": "Cc1ccc(-c2nnc(SCc3ccccc3F)o2)cc1", "survival and reproduction score": 4}
{"smiles": "Clc1cccc(-c2nc(-c3ccc4c(c3)OCO4)no2)c1", "survival and reproduction score": 4}
{"smiles": "Brc1ccc(-c2noc(CSc3ccccc3)n2)cc1", "survival and reproduction score": "0 (active)"}
{"smiles": "CCOc1nc(-c2ccccc2)ccc1-c1noc(CC)n1", "survival and reproduction score": 4}
{"smiles": "Brc1ccc(-c2nc(-c3ccc4c(c3)OCO4)no2)cc1", "survival and reproduction score": 4}
{"smiles": "COc1cccc(NC(=O)c2ccccc2-c2nc(-c3ccc(F)cc3)no2)c1", "survival and reproduction score": 4}
{"smiles": "Cc1ccc(-c2noc(C3CCCCC3)n2)cc1", "survival and reproduction score": "0 (active)"}
{"smiles": "Cc1ccc(CSc2nnc(-c3ccco3)o2)cc1", "survival and reproduction score": "0 (active)"}
{"smiles": "Cc1ccc(SCc2nc(-c3ccccc3)no2)cc1", "survival and reproduction score": 4}
{"smiles": "Cc1cc(OCc2nc(-c3ccncc3)no2)cc(C)c1Cl", "survival and reproduction score": 4}
{"smiles": "Cc1ccccc1OCc1nc(-c2cccs2)no1", "survival and reproduction score": "1 (active)"}
{"smiles": "CC(=O)Nc1ccc(NC(=O)c2ccccc2-c2nc(-c3cccc(C)c3)no2)cc1", "survival and reproduction score": 4}
{"smiles": "Cc1cc(OCc2nc(-c3cccnc3)no2)cc(C)c1Br", "survival and reproduction score": 4}
{"smiles": "Cc1ccc(OCc2nc(-c3cccnc3)no2)cc1C", "survival and reproduction score": 4}
{"smiles": "COc1cccc(-c2noc(-c3ccccc3C)n2)c1", "survival and reproduction score": "0.5 (active)"}
{"smiles": "COc1nc(-c2ccc(Cl)cc2)ccc1-c1noc(C)n1", "survival and reproduction score": 4}
{"smiles": "O=C(CSc1nnc(-c2ccccc2)o1)Nc1cccc(Cl)c1", "survival and reproduction score": 4}
